Laboratory results as given in PubChem BioAssay (NCI).
The panel holds about 83,000 compounds, 20% with a hit somewhere; the sample as a whole holds those more often.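 Values shown are percent growth following 48 h exposure of cells in 96-well plates to a single concentration of compound; below 10 was considered active.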 Values without a mark were called inactive. Activity calls are given as the source filed them.

Columns and labels:
Assay in all cases: NCI-60 one-dose screen, 48 h (100 = growth as untreated, 0 = no growth, -100 = all killed)
Details in all cases: 10 µM unless noted
HCT-15 colon = system: HCT-15 colon
HT29 colon = system: HT29 colon
SNB-75 CNS = system: SNB-75 CNS
SNB-19 CNS = system: SNB-19 CNS
U251 CNS = system: U251 CNS
PC-3 prostate = system: PC-3 prostate
SK-MEL-5 melanoma = system: SK-MEL-5 melanoma
LOX IMVI melanoma = system: LOX IMVI melanoma
SK-MEL-28 melanoma = system: SK-MEL-28 melanoma
UACC-62 melanoma = system: UACC-62 melanoma

| SMILES | growth (HCT-15 colon) | growth (HT29 colon) | growth (SNB-75 CNS) | growth (SNB-19 CNS) [%] | growth (U251 CNS) | growth (PC-3 prostate) | growth (SK-MEL-5 melanoma) | growth (LOX IMVI melanoma) | growth (SK-MEL-28 melanoma) | growth (UACC-62 melanoma) [%] |
| --- | --- | --- | --- | --- | --- | --- | --- | --- | --- | --- |
| c1cnc2[nH]cc(-c3csc(-c4cn(CCCCN5CCCCC5)c5ccccc45)n3)c2c1 | 51% | 34.4% | 70.3% | 90.4 | 86.3% | 63.1% | 70.4% | 84.2% | 83% |  |
| CCN1C(=O)C(=C/C=C/c2ccccc2)C(=O)N(CC)C1=O | 62.6% | 66% | 96.8% | 69.9 | 54.9% | 61.7% | 89.8% |  | 104% | 79 |
| CN1CCC(c2c[nH]c3ccccc23)C1 (configuration not stated) | 102% | 100% | 95.5% | 95.2 | 98.2% | 112% | 130% |  | 107% | 107 |
| OCc1ccc2c(c1)OCO2 | 104% | 96.4% | 84.5% | 104 | 95.8% | 94.3% | 102% | 95.3% | 108% |  |
| Cn1cc(-c2csc(-c3cn(CCN4CCOCC4)c4ccc(F)cc34)n2)c2cccnc21 | 19.6% | 40.1% | 51.1% | 49.2 | 36.9% | 1.07% (active) | -28.8% (active) | 27.9% | 40.5% |  |
| CC[C@H](C)[C@H](NC(=O)C12C3C4C1C1C2C3C41NC)C(=O)N(C)[C@H](C[C@@H](OC(C)=O)c1nc(C(=O)N[C@@H](Cc2ccccc2)C[C@H](C)C(=O)OC)cs1)C(C)C (some centres not stated) | 18.4% | 2.58% (active) | 31.4% | 49.6 | 11.6% | 21.2% | 3.34% (active) | 15.7% | 58.1% |  |
| CC(=O)O[C@H]1C(=O)[C@@]2(C)[C@H]([C@H](OC(=O)c3ccccc3)[C@]3(O)C[C@H](OC(=O)[C@H](OC(=O)OC[C@H]4COC(C)(C)O4)[C@@H](NC(=O)c4ccccc4)c4ccccc4)C(C)=C1C3(C)C)[C@]1(OC(C)=O)CO[C@@H]1C[C@@H]2O | 5.28% (active) | 2.46% (active) | -20.5% (active) | 11.9 | 15.9% | 21% | 18.2% |  | 49.7% | 21.7 |
| O=C1CC2(CC3(Cl)C(Cl)=C(Cl)C2(Cl)C3(Cl)Cl)C(=O)O1 (configuration not stated) | 113% | 113% | 89.4% | 106 | 107% | 93.6% | 102% |  | 112% | 112 |
| COC(=O)[C@@H](C)C[C@H](Cc1ccccc1)NC(=O)c1csc([C@@H](C[C@H](C(C)C)N(C)C(=O)[C@@H](NC(=O)[C@H]2CCCCN2C)C2CC2)OC(C)=O)n1 | 12.3% | -12.4% (active) | 32.3% | 38 | 13.6% | 27.2% | -50.1% (active) |  | 60.3% | 60 |
| O=C1C2C(C(=O)[N]1[Hg][c]1cccs1)C1(Cl)C(Cl)=C(Cl)C2(Cl)C1(Cl)Cl (configuration not stated) | -76.8% (active) | 8.75% (active) | 59.5% | 51.5 | -67.6% (active) | 33.4% | 24% | -90.7% (active) | -76.9% (active) |  |
| CC12CC(=O)C3(SC#N)C(CCC4=CC(=O)CCC43C)C1CCC2=O (configuration not stated) | 34.5% | 64.2% | 93.6% | 96 | 101% | 104% | 101% |  | 94.7% | 89.3 |
| C/C(=C\c1ccn(-c2ccc(N)cc2)n1)[C@@H]1C[C@@H]2O[C@]2(C)CCC[C@H](C)[C@H](O)[C@@H](C)C(=O)C(C)(C)[C@@H](O)CC(=O)O1 | 20% | 15.4% | 3.99% (active) | 33.3 | 25.9% | 13.2% | 10.9% |  | 59.4% | 19.7 |
| CCCCCCCCCCCCCCCCCC1OC[C@H](COC(=O)O[C@@H](C(=O)O[C@H]2C[C@@]3(O)[C@@H](OC(=O)c4ccccc4)[C@@H]4[C@]5(OC(C)=O)CO[C@@H]5C[C@H](O)[C@@]4(C)C(=O)[C@H](OC(C)=O)C(=C2C)C3(C)C)[C@@H](NC(=O)c2ccccc2)c2ccccc2)O1 (some centres not stated) | 96.8% | 15.7% | 59.1% | 49.6 | 46.6% | 45.2% | 75.6% |  | 55.9% | 46.8 |
